Screening data (PubChem BioAssay)
BAZ2B block: BAZ2B (human) inhibition. Q9UIF8. AlphaScreen BAZ2B-H3K14Ac peptide displacement. Potency, µM (titrated, usually from 114 µM), inactives show top-dose activity change, negative = inhibition, usual class: inhibitors. 360,000 tested, 4.4% active. AID 504333; further: on the % scale 0 is the no-effect control and ±100 the full control effect; nearly all actives have a fitted effect of over 60% in size
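Protein-peptide AlphaScreen: BAZ2B 50 nM, b-H3K14Ac 50 nM, 1x PBS pH 7.4 + 0.01% Tween-20. Preincubation 30 min RT; cpd 30 min RT (top 110 uM); beads 20 min RT, light-protected.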
GLS inhibitor: blocks human kidney-isoform glutaminase activity; 410,000 tested, 0.21% active; AID 624170; GLS enzymatic activity, qHTS titration; Potency, µM (top dose mostly 45.5 µM), inactives show at the top dose activity change, negative = inhibition, usual class: inhibitors; O94925; further: on the % scale 0 is the no-effect control and ±100 the full control effect
Target sequence (O94925 whole entry, looked up, canonical isoform): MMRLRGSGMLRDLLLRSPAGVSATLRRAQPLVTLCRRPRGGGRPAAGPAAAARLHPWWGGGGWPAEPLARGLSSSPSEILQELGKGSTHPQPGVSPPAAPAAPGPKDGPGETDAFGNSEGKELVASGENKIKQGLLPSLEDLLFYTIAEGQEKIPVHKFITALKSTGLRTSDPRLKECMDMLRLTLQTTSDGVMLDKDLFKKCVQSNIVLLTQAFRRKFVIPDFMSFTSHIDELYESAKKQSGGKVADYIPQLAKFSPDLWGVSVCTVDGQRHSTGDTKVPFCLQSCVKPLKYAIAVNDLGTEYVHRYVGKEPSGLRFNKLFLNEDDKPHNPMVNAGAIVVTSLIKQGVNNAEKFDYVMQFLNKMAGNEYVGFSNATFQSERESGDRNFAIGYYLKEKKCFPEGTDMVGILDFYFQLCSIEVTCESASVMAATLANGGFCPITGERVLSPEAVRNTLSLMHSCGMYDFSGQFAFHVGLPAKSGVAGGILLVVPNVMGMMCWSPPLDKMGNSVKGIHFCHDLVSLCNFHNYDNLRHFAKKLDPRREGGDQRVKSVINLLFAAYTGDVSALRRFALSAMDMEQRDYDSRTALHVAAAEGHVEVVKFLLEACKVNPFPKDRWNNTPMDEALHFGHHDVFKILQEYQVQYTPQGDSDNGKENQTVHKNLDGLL
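Read-out is an Amplex red fluorescence increase coupled through glutamate oxidase and HRP, measured before and after 30 min room-temperature incubation. hKGA is in 45 mM KH2PO4 (pH 8.2) with 0.02% Tween-20; glutamine added as 1mM solution.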
JMJD2A Tudor inh: blocks the human JMJD2A Tudor domain | Potency, µM (titrated, usually from 114 µM), for inactives: top-dose activity change, negative = inhibition, usual class: inhibitors | O75164 | AID 504339 | AlphaScreen JMJD2A-Tudor / H3K4me3 peptide binding | 390,000 tested, 4.4% active; further: on the % scale 0 is the no-effect control and ±100 the full control effect; nearly all actives have a fitted effect of over 50% in size
HP1b chromo inh: HP1-beta chromodomain-methylated histone interaction inhibition. P83916. 390,000 tested, 0.56% active. AID 540317. AlphaScreen HP1-beta / biotin-H3K9me3 peptide binding. Potency, µM (doses to about 114 µM), inactives show top-dose activity change, negative = inhibition, most hits filed as inhibitors; further: nearly all actives have a fitted effect of over 70% in size
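Compound inhibition of the preformed complex between 50 nM HP1-beta and 50 nM biotinylated H3K9me3 peptide was read by AlphaScreen. Buffer was PBS pH 7.4 with 0.01% Tween-20. Incubations ran 30 min at room temperature, with 10 ug/mL donor/acceptor beads.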
G9a inh: blocks human histone lysine methyltransferase G9a; AID 504332; 350,000 tested, 8.8% active; Potency, µM (series often up to 102 µM), for inactives: top-dose activity, negative = inhibition, hits mostly inhibitors; Q96KQ7; G9a H3K9 monomethylation, AlphaScreen, 2 h; further: on the % scale 0 is the no-effect control and ±100 the full control effect; nearly all actives have a fitted effect of over 75% in size
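Methyltransferase reactions run at room temperature for 2 h (20 nM enzyme, 500 nM biotin-H3K9 peptide, 20 uM SAM) after a 15 min compound preincubation; product detected by AlphaScreen beads and anti-H3K9me1 antibody.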
Numbers without * were called inactive; ? = inconclusive; · = no result shown; [ ] = dose if it differs, or a comment. Compounds with a hit are over-represented: about 10% of the library has one in this group of screens. The call rests on the fitted dose curve; in most records, active means well fitted curve in the direction sought with a large enough effect; inconclusive means small, poorly fitted or top-dose-only effect, or another doubt; inactive means no such curve, though single readings can be large; an effect the other way counts as inactive or inconclusive. Potency means the concentration at half of the fitted maximal effect.

SMILES	BAZ2B block	GLS inhibitor	JMJD2A Tudor inh	HP1b chromo inh	G9a inh
CC1(c2ccc(OC(F)F)cc2)NC(=O)N(CC(=O)Nc2ccc(N3CCCCC3)cc2)C1=O (stereo not given)	?	19%	?	?	7.1µM*
CN[C@H]1C[C@H]2c3cc(N4CCN(C)CC4)ccc3CCN2C(=O)[C@H]1[C@H](C)O	·	7%	·	·	·
CC1=CC(C)(C)Nc2ccc(OC(=O)CN3C(=O)c4cccc5cccc(c45)C3=O)cc21	50µM*	-1%	?	-21%	8.9µM*
CCN(CC)C(=O)c1csc(Nc2ccc(C)cc2)n1	?	6%	-33%	-2%	13µM*
CC1(C)Oc2c(ccc(O)c2CN2CCOCC2)C2=C1CCCC2	·	10%	?	-19%	·
Cc1ccccc1CN1CCCN(CC(=O)Nc2ccc3c(c2)OCCO3)S1(=O)=O	-20%	5%	-19%	-3%	5%[59 µM]
Cc1ccc(OCCn2cnc3c2c(=O)n(C)c(=O)n3C)cc1	1%	0%	-6%	29%	45µM*
COc1ccc(Cn2ccc3nc(C)c(C(=O)N4CCN(c5ccccc5F)CC4)cc3c2=O)cc1	?	4%	-32%	5%	6%[59 µM]
COc1ccc(CC(=O)Nc2cc(S(=O)(=O)N3CCCCC3)ccc2OC(C)C)cc1OC	·	0%	·	·	·
O=C(CN(C1CCCCC1)C1CCCCC1)N1CCc2ccccc2C1	45µM*	8%	6.3µM*	-53%	10µM*
O=C(Nc1cccc(S(=O)(=O)NC2=NCCCCC2)c1)c1cc(-c2ccccc2)nc2ccccc12	-3%	1%	3%	20%	17%[59 µM]
O=C1OC2(CCCCC2)OC(=O)C1=CNc1nc2ccccc2s1	?	0%	-21%	29%	?
Cc1ccc(N2CC(NC(=O)C3CCCCC3)CC2=O)cc1C (stereo not given)	3%	1%	-5%	25%	5%[59 µM]
COc1ccc(NC(=O)CSC2=Nc3ccccc3C3=NC(CCC(=O)NCCc4ccccc4)C(=O)N23)c(OC)c1 (stereo not given)	-14%	1%	-16%	25%	-5%[59 µM]
Cc1cccc(C)c1NC(=O)CSc1nccn1C	-19%	6%	-3%	26%	9%[59 µM]
COc1ccc(/C=c2\s/c(=C(/C#N)C(=O)NCc3ccco3)n(-c3ccccc3)c2=O)cc1	8%	-10%	-2%	18%	-2%[59 µM]
O=C(c1ccco1)N1CCN(S(=O)(=O)c2ccc(Oc3ccccc3)cc2)CC1	-30%	0%	-34%	-4%	35µM*
C[C@H]1O[C@H](O[C@H]2[C@H](O[C@@H]3CC[C@@]4(C)C(CC[C@]5(C)C4CC=C4[C@@H]6CC(C)(C)CC[C@]6(C(=O)O[C@@H]6O[C@H](CO)[C@@H](O)[C@H](O)[C@H]6O)CC[C@]45C)C3(C)C)O[C@H](C(=O)O)[C@@H](O)[C@@H]2O)[C@@H](O)[C@@H](O)[C@@H]1O (stereo not given in full)	7%	?	-14%	52%	12%[12.7 µM]
O=C(/C=C/c1ccncc1)c1ccc2c(c1)OCCO2	-37%	9%	-20%	29%	50µM*
Cc1ccc(Cl)cc1NC(=O)CCCN1C(=O)CCn2nc(-c3cn(C)c4ccccc34)cc21	-5%	5%	-19%	13%[57 µM]	2%[59 µM]
COc1ccc(S(=O)(=O)NCCc2sc(-c3cccc(F)c3)nc2C)cc1	2%	0%	-11%	37%	4%[59 µM]
CCCN(c1ccccc1F)S(=O)(=O)c1cc(-c2cc(C)no2)ccc1C	13%	7%	25%	62%	18%[59 µM]
Cc1ccc(C)c(-c2cc(C(=O)NNC(=S)NCC(C)C)c3ccccc3n2)c1	-4%	55%	-20%	-9%	10µM*
CN(C)c1oc(-c2ccco2)nc1S(=O)(=O)c1ccc(Br)cc1	?	0%	?	-24%	1%[12.7 µM]
O=C(Oc1c(Cl)cc(Cl)c2cccnc12)c1cccs1	24%	8%	38%	125%	13%[59 µM]
SMILES	BAZ2B block	GLS inhibitor	JMJD2A Tudor inh	HP1b chromo inh	G9a inh
COc1ccccc1CNc1nc(-c2ccco2)nn1C(=O)c1ccccc1[N+](=O)[O-]	?	-3%	?	-1%	11µM*
Cc1ccc(-c2nc(CCNC(=O)c3ccco3)cs2)cc1	5%	1%	-12%	3%	-21%
Cc1ccc(N(Cc2cc(=O)[nH]c3ccccc23)C(=O)C(C)C)cc1	-5%	4%	-9%[11.4 µM]	34%	50µM*
CCC(CC)C(=O)OCC(=O)Nc1cc(OC)c([N+](=O)[O-])cc1C	-18%	0%	-11%	30%	-9%[59 µM]
CC(=O)/C=C1\C(=O)N(C)c2ccccc21	·	·	·	·	8.9µM*
O=C(O)c1ccccc1C(=O)NCc1ccc2c(c1)OCO2	-8%	4%	32µM*	?	0%
COc1cc(C(=O)N2CCNCC2)cc(OC)c1OC	2%	-1%	-7%	54%	·
CCC(C(=O)O)n1c(C(F)(F)F)nc2ccccc21 (stereo not given)	10%	-1%	14%	37%	0%[12.7 µM]
O=C1C(C2=NC(c3ccccn3)C3C(=O)N(c4ccc(OC(F)(F)F)cc4)C(=O)C23)=C(O)c2ccccc21 (stereo not given)	-8%	-1%	-4%	19%	11%
CN(Cc1nc2ccccc2c(=O)[nH]1)C(=O)c1cc(C2CC2)nn1-c1ccccc1	4%	4%	1%	49%	?
CCOc1cc(N2CCOCC2)c(OCC)cc1NC(=O)C1CCCC1	-3%	-13%	-8%	9%	7.9µM*
CCCCCCC(=O)N1CCN(c2cc3c(cc2F)c(=O)c(C(=O)O)cn3CC)CC1	·	-1%	-18%	43%	·
O=C(Nc1nnc(-c2ccncc2)s1)C1CCCO1 (stereo not given)	-29%	-12%	100µM*	-9%	?
COc1ccc(NS(=O)(=O)c2ccc3[nH]c(=O)[nH]c3c2)cc1	?	6%	-11%	35%	?
O=S(=O)(O)CCCS(=O)(=O)O	·	4%	·	·	-43%[12.7 µM]
CCC(C)(C)n1nnnc1C(c1cc2ccc(OC)cc2[nH]c1=O)N1CCc2ccccc2C1 (stereo not given)	-14%	-11%	-29%	39%	2.5µM*
CCc1ccc(NC(=O)N2CCN(Cc3nc4ccc(C)cc4o3)CC2)cc1	-11%	7%	-20%	-8%	-2%[59 µM]
CC(=O)N1CCc2cc(S(=O)(=O)CCC(=O)Nc3ccc(Cl)cc3F)ccc21	-20%	-6%	-10%	49%	71µM*
Cn1c(=S)[nH]c2ccccc21	-35%	17%	50µM*	-11%	8.9µM*
